Results published in PubChem BioAssay AID2172 (The Scripps Research Institute Molecular Screening Center, 2009).
This is one part of the list. A number with no mark means an inactive call. The rule behind the calls is not given here.

Assay: DNA intercalator displacement (FID) – biochemical, fluorescence, counter-screen for HCV NS3 helicase inhibitor project, dose response (AID 2172)
Conditions: fluorescent intercalator displacement from DNA

Question: Which IC50 does the source give for `COc1ccc(N2C(=O)/C(=C/c3ccco3)C(=O)NC2=S)cc1` here?
Answer: 28.9 µM
